An excerpt weighted towards active compounds, which were near 9.3% of everything screened.
HCV inhibitor = qHTS Assay for Inhibitors of Hepatitis C Virus (HCV) | Huh7.5.1 HCVcc-Cre infection, luciferase reporter, 44 h | Potency, µM (top dose mostly 41.8 µM), inactives show at the highest dose activity change, negative = inhibition, hits mostly inhibitors | hit rate 3.4% among 340,000 | AID 651820, 2012; further: potency means the concentration at half of the fitted maximal effect
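Reporter virus HCVcc-Cre (~0.5 moi) infects cells exposed to compound; seeding density 1,000 cells/well with 4 h settling beforehand. Luminescence, 15 sec read, taken 44 h post-infection following a 15 min RT substrate incubation.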
HCMV inh = qHTS Assay for inhibitors of the human cytomegalovirus (HCMV); HFF cells, HCMV-luciferase reporter, 72 h; hits give low values; activity change, negative = inhibition, % at 57.5 µM; hit rate 4.5% among 410,000; AID 1259415, 2018; in the data active means activity change below about -60%; inconclusive means no clear call, values can overlap the other calls; inactive means above about -39%
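Luciferase read-out from HCMV-luciferase-infected HFFs (MOI 1 PFU/cell) 72 h post infection at 37C; compounds added after 16 h cell attachment; activity normalized between buffer-only basal and Salinomycin (10uM) inhibitor controls.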
Sm TGR block = qHTS Assay for the Inhibitors of Schistosoma Mansoni Peroxiredoxins; Schistosoma mansoni thioredoxin glutathione reductase (TGR), Q962Y6; purified TGR, DTNB reduction, TNB absorbance 405 nm; Potency, µM (doses to about 114 µM), inactives show at the top dose activity change, negative = inhibition, usual class: inhibitors; hit rate 3% among 360,000; further: potency means the concentration at half of the fitted maximal effect; nearly all actives have a fitted effect of over 60% in size
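First, TGR (20 nM dispensed) and NADPH were mixed with compound. Second, a 15 min room-temperature incubation followed. Third, further NADPH and then DTNB were added to start the reaction. Finally, TNB absorbance was monitored kinetically.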
Vaccinia Venus = qHTS for Stage-Specific Inhibitors of Vaccinia Orthopoxvirus: Venus Reporter Primary qHTS; Vaccinia virus Venus reporter expression, fluorescence; Potency, µM (doses to about 36.5 µM), for the others: at the top dose activity change, negative = inhibition, usual class: inhibitors; hit rate 0.46% among 330,000; AID 720580, 2013; calls by dose curve; tested in A549 cells; further: potency means the concentration at half of the fitted maximal effect; nearly all actives have a fitted effect of over 30% in size
Vaccinia mCherry = qHTS for Stage-Specific Inhibitors of Vaccinia Orthopoxvirus: mCherry Reporter Primary qHTS | hit rate 0.63% among 310,000 | Vaccinia virus mCherry reporter infection, fluorescence | Potency, µM (doses to about 36.5 µM), for inactives: at the top dose activity change, negative = inhibition, usual class: inhibitors; calls by dose curve; tested in A549 cells; further: potency means the concentration at half of the fitted maximal effect; nearly all actives have a fitted effect of over 35% in size
FMDV inh = High Throughput Screening for Foot and Mouth Disease Virus Antivirals; FMDV antiviral cell-based qHTS; Potency, µM (series often up to 57.9 µM), for inactives: top-dose activity change, negative = inhibition, actives largely listed as inhibitors; hit rate 1.2% among 410,000; AID 1159524, 2015; calls by dose curve; tested in HEK293T cells; further: read-out not given here; potency means the concentration at half of the fitted maximal effect; nearly all actives have a fitted effect of over 45% in size
* marks the source's active call; other numbers are inactive results; i = inactive; ? = inconclusive; nt = no result shown; ! = not active in a repeat; [ ] = dose if it differs, or a comment. Unless noted, the call rests on the fitted dose curve; in most records, active means well fitted curve in the direction sought with a large enough effect; inconclusive means small, poorly fitted or top-dose-only effect, or another doubt; inactive means no such curve, though single readings can be large; an effect the other way counts as inactive or inconclusive. On the % scale 0 is the no-effect control and ±100 the full control effect.

SMILES	HCV inhibitor	HCMV inh	Sm TGR block	Vaccinia Venus	Vaccinia mCherry	FMDV inh
COCc1ccc(CN2CCc3c([nH]c4ccccc34)C2CC(C)C)o1 (centres undefined)	-2%	-2	35µM*	-4%	?	-15%
N#Cc1c(N)nc(SCc2ccncc2)c(C#N)c1-c1cccs1	0.56µM*	?	-15%	?	?	16µM*
Cc1nn(C)c(C)c1/C=C/C(=O)c1ccc(Cl)cc1Cl	7.9µM*	-81*	-1%	?	?	?
O=C1N2CCCCC1(c1ccccc1)CCCC2	nt	-8	nt	-1%	5%	-15%
CCOC(=O)C1CCCN(C(=O)C2(c3ccc(Cl)cc3)CCCC2)CC1 (centres undefined)	nt	-23	nt	-6%	i	-35%
COc1ccccc1-c1cn(CC[C@H]2CC[C@@H](NS(=O)(=O)c3ccccc3C)[C@@H](CO)O2)nn1	nt	27	nt	-24%	-7%	-17%
Cc1ccc(Nc2nc(-c3ccc(O)c(O)c3)cs2)nc1	?	-7	5.6µM*	-11%	?	-8%
COc1ccccc1NC(=O)CSc1nnc(-c2ccccn2)n1Cc1ccco1	-8%	-5	40µM*	nt	nt	-3%
CCOC(=O)C(C)Oc1cccc2c(=O)n(CC(=O)NCc3ccccc3)ccc12 (centres undefined)	-28%	-89*	-3%	-24%	-14%	-24%
COc1cc(C(=O)N2CCC(NC(=O)C(Cc3ccc(C(C)C)cc3)NC(C)=O)CC2)cc(OC)c1OC (centres undefined)	23%	-5	-17%	4%	-6%	-14%
O=C(NN1C(=O)NC2(CCCCC2)C1=O)c1cc2cc(Cl)ccc2o1	4%	-6	nt	nt	nt	-5%
Cc1nnc(NC(=O)CSc2nnc(-c3ccc(S(=O)(=O)N4CCCC4)cc3)n2C)s1	4%	8	-26%	nt	nt	8%
Cc1cccc(OCC(O)Cn2c(=N)n(CCN3CCCCC3)c3ccccc32)c1 (centres undefined)	7.1µM*	-62*!	2%	?	?	?
CCN(CCCNC(=O)CCNC(=O)Cn1cnc2ccccc2c1=O)c1cccc(C)c1	-21%	60	-12%	-13%	-19%	-22%
COc1ccc(CC(=O)Nc2sc3c(c2C(N)=O)CCCC3)cc1OC	?	-31	-10%	-20%	-2%	-18%
O=C(C[n+]1cc(Br)cc(Br)c1)c1ccccc1	2%	84	11µM*	4%	-19%	7%
O=C(NCc1ccc(F)cc1)c1ccc(CS(=O)(=O)Cc2ccc(F)cc2)o1	-25%	17	-18%	-13%	nt	?
O=S(=O)(c1ccc(NC(=S)NCc2cccnc2)cc1)N1CCCCC1	?	-27	32µM*	nt	nt	33%
COc1ccc(CNC(=O)COc2cc3c(c4oc(=O)cc(C)c24)CCC(C)(C)O3)cc1	7.1µM*	14	-16%	-15%	-8%	?
CCOC(=O)[C@]12CCCC=C1N(CCc1ccc(OC)c(OC)c1)C(=O)[C@H](CC(=O)NCc1ccc(C)o1)C2	nt	-1	nt	-16%	-6%	-13%
COc1ccc(NC(=O)/C=C/c2cc(OC)c(OC)c(OC)c2)cn1	-1%	-32	45µM*	-1%	i	9%
COC(=O)/C(C)=C\CC12OC(C)(C)C3CC(C=C4C(=O)c5c(OC)c6c(c(CC=C(C)C)c5OC431)OC(C)(CCC=C(C)C)C=C6)C2=O (centres undefined)	nt	nt	nt	?	13µM*	32µM*
COC(=O)c1cc2sccc2n1Cc1nc(-c2ccc(OC)cc2)oc1C	-14%	-61*	-13%	0%	-15%	nt
CC(C)c1cc(NCC2CCCO2)n2c(nc3ccccc32)c1C#N (centres undefined)	?	-60*	-14%	nt	nt	?
CN(C)c1ccc(-c2nc(NC3CCNCC3)c3ccccc3n2)cc1	nt	nt	nt	11µM*	11µM*	41%
SMILES	HCV inhibitor	HCMV inh	Sm TGR block	Vaccinia Venus	Vaccinia mCherry	FMDV inh
COc1ccccc1CNC(=O)COc1cc2c(c3oc(=O)cc(C)c13)CCC(C)(C)O2	3.5µM*	-35	12%	-4%	-9%	?
CCCN(CC(=O)Nc1ccccc1C)C(=O)COc1c(C)cccc1C	0%	-8	-6%	nt	nt	-6%
N#CCCN(Cc1cccnc1)C(=S)NC(=O)c1ccc(S(=O)(=O)N2CCCC2)cc1	28%	?	-1%	-9%	-21%	4%
Oc1ccc2c3c1O[C@H]1c4[nH]c5c(c4C[C@@]4(O)[C@@H](C2)N(CC2CC2)CC[C@]314)C[C@@]1(O)[C@H]2Cc3ccc(O)c4c3[C@@]1(CCN2CC1CC1)[C@H]5O4	nt	nt	nt	-8%	i	8%
Cc1cc2nccc(-c3ccco3)n2n1	-28%	-30	4%	-5%	-9%	-4%
CCOC(=O)C1CCCN(c2c(NCCc3ccc(S(N)(=O)=O)cc3)c(=O)c2=O)C1 (centres undefined)	21%	95	-10%	-4%	-19%	-25%
Clc1ccc(-n2nnc(-c3cccnc3Cl)n2)cn1	7%	20	?	-20%	?	32%
Cc1ccc(S(=O)(=O)n2nc(OC(=O)c3ccccc3F)cc2N)cc1	17%	-25	16µM*	-10%	-21%	21%
O=C(Nc1nccs1)c1cc(-c2ccco2)nc2ccccc12	1%	17	56µM*	9%	-1%	-25%
Cn1c(=O)c2c(nc(SCc3cccnc3)n2Cc2ccccc2)n(C)c1=O	-9%	-26	0%	-9%	-28%	nt
Cc1ccc(NC(=O)C2COc3ccccc3O2)cc1 (centres undefined)	1%	40	2%	nt	nt	62%
O=S(=O)(Nc1ccc2c3c(cccc13)CC2)c1ccccc1	nt	?	nt	-18%	-21%	56%
COc1ccc(Cn2c(-c3ccco3)nc3oc4cc(OC)ccc4c(=O)c3c2=O)cc1	?	-2	?	nt	nt	27%
O=C(NC1CCCc2ccccc21)c1cccc(Br)c1 (centres undefined)	-2%	-78*	-8%	-26%	-27%	40%
O=C(O)/C=C/C(=O)Nc1cccc2c1-c1ccccc1C2=O	13%	-11	nt	-18%	-4%	1%
Cc1cc(NC(=O)CN(C)S(=O)(=O)c2ccc3c(c2)CCCC(=O)N3)ccc1Br	nt	?	-1%	-20%	?	?
O=C(NN=Cc1ccc(O)cc1O)c1ccccc1NS(=O)(=O)c1cccs1	?	-31	nt	nt	nt	24%
CN1CCN(C(=O)CCCN2C(=O)/C(=C/c3ccc(Cl)cc3)SC2=S)CC1	?	nt	-4%	nt	nt	-9%
